# Reference: PubChem BioAssay (NCI)
# This is part of a sample that, as a whole, favours compounds with a hit. Of some 79,000 tested, about 15% had one in any assay. Unmarked numbers belong to inactive results. Activity calls are given as the source filed them. Rule as the data show it: active = growth inhibition above about 70%; inactive = the rest. Residues, ends and D or L forms follow the SMILES beside them. *: point of attachment. Fmoc = O=C(OCC1c2ccccc2-c2ccccc21)*; Boc = CC(C)(C)OC(=O)*
# Assays:
# [1] = NCI Yeast Anticancer Drug Screen. Data for the rad52 strain (AID 147);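 also: 0% = growth of vehicle-treated control cultures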; details: S. cerevisiae rad52 mutant growth inhibition, active compounds read high
# How it was run: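 Genetically altered yeast (DNA damage repair defect) treated with compound; inhibition calculated relative to vehicle.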
# [2] = NCI Yeast Anticancer Drug Screen. Data for the wt1 strain (AID 149);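 also: 0% = growth of vehicle-treated wt1 cultures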; details: S. cerevisiae wt1 strain (SPY 50644) growth inhibition, active compounds read high
# How it was run: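 Readout: yeast growth inhibition, normalised to vehicle controls, in the wt1 strain exposed to test compounds.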
# [3] = NCI Yeast Anticancer Drug Screen. Data for the rad50EPP+ strain (AID 151);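 also: 0% = growth of vehicle-treated control cultures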; details: S. cerevisiae rad50 mutant strain, active compounds read high
# How it was run: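 Strain rad50EPP+; compound exposure; % growth inhibition vs vehicle.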
# [4] = NCI Yeast Anticancer Drug Screen. Data for the mgt1 strain (AID 153); details: S. cerevisiae mgt1 mutant growth inhibition, active compounds read high
# How it was run: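 Read-out: yeast growth inhibition vs vehicle control. Strain mgt1, drawn from a panel altered in DNA damage repair or cell cycle control.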
# [5] = NCI Yeast Anticancer Drug Screen. Data for the rad50 strain (AID 155);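 also: 0% = growth of vehicle-only cultures of the same strain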; details: S. cerevisiae rad50 strain growth inhibition, active compounds read high
# How it was run: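 Compounds were tested on a yeast strain with an engineered DNA damage repair alteration; the reported value is growth inhibition normalised to vehicle treatment.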
# [6] = NCI Yeast Anticancer Drug Screen. Data for the mec2-1 strain (AID 157); details: S. cerevisiae mec2-1 strain, active compounds read high
# How it was run: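 Cells of the genetically defined mec2-1 yeast strain are incubated with test compound. Inhibition of growth is calculated against vehicle-treated controls.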
# [7] = NCI Yeast Anticancer Drug Screen. Data for the rad14 strain (AID 159);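 also: 0% = growth of vehicle-treated control cultures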; details: S. cerevisiae rad14 strain growth inhibition, active compounds read high
# How it was run: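 Compound-treated yeast with a defined DNA-repair lesion; growth inhibition normalised to vehicle-treated cultures.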
# [8] = NCI Yeast Anticancer Drug Screen. Data for the sgs1 mgt1 strain (AID 161);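 also: 0% = growth of cultures given vehicle only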; details: S. cerevisiae sgs1 mgt1 strain, active compounds read high
# How it was run: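 Test agents were incubated with a DNA-repair-mutant yeast strain. Growth was then read and compared against vehicle-treated controls.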
# [9] = NCI Yeast Anticancer Drug Screen. Data for the CLN2oe strain (AID 163);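 also: 0% = growth of vehicle-only control cultures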; details: S. cerevisiae CLN2oe strain, active compounds read high
# How it was run: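 Strain altered in cell-cycle control, incubated with compound; growth compared to solvent-treated controls.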
# [10] = NCI Yeast Anticancer Drug Screen. Data for the cln2 rad14 strain (AID 165);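 also: 0% = growth equal to vehicle treated cultures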; details: S. cerevisiae cln2 rad14 strain, active compounds read high
# How it was run: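 The screen exposed genetically defined yeast (cln2 rad14) to test compounds and scored growth inhibition relative to vehicle-treated controls.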
# [11] = NCI Yeast Anticancer Drug Screen. Data for the bub3 strain (AID 167); details: S. cerevisiae bub3 mutant strain, active compounds read high
# How it was run: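 Growth of a checkpoint-deficient yeast mutant is measured after compound exposure. Values represent inhibition relative to vehicle.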
# [12] = NCI Yeast Anticancer Drug Screen. Data for the wt2 strain (AID 169);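 also: 0% = growth of vehicle-treated yeast cultures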; details: S. cerevisiae wt2 strain growth inhibition, active compounds read high
# How it was run: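 Steps: yeast strain treated with compound; growth recorded; inhibition calculated relative to cultures given vehicle alone.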
# [13] = NCI Yeast Anticancer Drug Screen. Data for the mlh1 strain (AID 171);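 also: 0% = growth of vehicle-treated control cultures of the same strain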; details: S. cerevisiae mlh1 strain growth inhibition, active compounds read high
# How it was run: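 Yeast screen: mutant strain plus compound, growth scored against vehicle control wells.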
# [14] = NCI Yeast Anticancer Drug Screen. Data for the sgs1 strain (AID 173);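 also: 0% = growth of vehicle-only control cultures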; details: S. cerevisiae sgs1 mutant, active compounds read high
# How it was run: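 Inhibition of yeast growth served as the measure. The mutant strain was treated with each compound, and growth was normalised to cultures receiving vehicle alone.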
# [15] = NCI Yeast Anticancer Drug Screen. Data for the mlh1 rad18 strain (AID 175); details: S. cerevisiae mlh1 rad18 strain growth inhibition, active compounds read high
# How it was run: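 Compound-treated yeast growth, normalised to vehicle controls. Strain bears defined DNA repair mutations.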
# [16] = NCI Yeast Anticancer Drug Screen. Data for the rad18 strain (AID 177); details: S. cerevisiae rad18 mutant growth inhibition, active compounds read high
# How it was run: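 Inhibition values reflect reduced yeast growth compared with vehicle-treated controls, using a strain engineered with a DNA damage repair defect.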
# [17] = at 5.0 µM (retest, dose inferred, filed as 0.5)
# [18] = at 50.0 µM (retest, dose inferred, filed as 5.0)
smiles,measurement,setting,value
CC(C)(C)OC(=O)NCCCCC(NC(=O)C(Cc1c[nH]c2ccccc12)NC(=O)OCC1c2ccccc2-c2ccccc21)C(=O)O (stereo not drawn) (Fmoc-Trp-Lys(Boc)-OH; configuration not given here),growth inhibition,[1]; at 1.2 µM,-3%
same,growth inhibition,[1]; at 3.7 µM,0%
same,growth inhibition,[1]; at 11.0 µM,-2%
same,growth inhibition,[1]; at 33.0 µM,10%
same,growth inhibition,[1]; at 100.0 µM,58%
same,growth inhibition,[2]; at 1.2 µM,-2%
same,growth inhibition,[2]; at 3.7 µM,-2%
same,growth inhibition,[2]; at 11.0 µM,-3%
same,growth inhibition,[2]; at 33.0 µM,2%
same,growth inhibition,[2]; at 100.0 µM,50%
same,growth inhibition,[3]; at 1.2 µM,-1%
same,growth inhibition,[3]; at 3.7 µM,0%
same,growth inhibition,[3]; at 11.0 µM,2%
same,growth inhibition,[3]; at 33.0 µM,2%
same,growth inhibition,[3]; at 100.0 µM,-5%
same,growth inhibition,[4]; at 1.2 µM,0%
same,growth inhibition,[4]; at 3.7 µM,2%
same,growth inhibition,[4]; at 11.0 µM,-4%
same,growth inhibition,[4]; at 33.0 µM,8%
same,growth inhibition,[4]; at 100.0 µM,75% (active)
same,growth inhibition,[5]; at 1.2 µM,-3%
same,growth inhibition,[5]; at 3.7 µM,-1%
same,growth inhibition,[5]; [17],-19%
same,growth inhibition,[5]; at 11.0 µM,-3%
same,growth inhibition,[5]; at 33.0 µM,11%
same,growth inhibition,[5]; [18],22%
same,growth inhibition,[5]; at 50.0 µM,15.4%
same,growth inhibition,[5]; at 100.0 µM,56%
same,growth inhibition,[6]; at 1.2 µM,-1%
same,growth inhibition,[6]; at 3.7 µM,-4%
same,growth inhibition,[6]; [17],1%
same,growth inhibition,[6]; at 11.0 µM,-4%
same,growth inhibition,[6]; at 33.0 µM,9%
same,growth inhibition,[6]; [18],36%
same,growth inhibition,[6]; at 50.0 µM,42.6%
same,growth inhibition,[6]; at 100.0 µM,52%
same,growth inhibition,[7]; at 1.2 µM,-1%
same,growth inhibition,[7]; at 3.7 µM,0%
same,growth inhibition,[7]; at 11.0 µM,1%
same,growth inhibition,[7]; at 33.0 µM,28%
same,growth inhibition,[7]; at 100.0 µM,70% (active)
same,growth inhibition,[8]; [17],-13%
same,growth inhibition,[8]; [18],21%
same,growth inhibition,[8]; at 50.0 µM,36.1%
same,growth inhibition,[9]; at 1.2 µM,4%
same,growth inhibition,[9]; at 3.7 µM,1%
same,growth inhibition,[9]; at 11.0 µM,-7%
same,growth inhibition,[9]; at 33.0 µM,17%
same,growth inhibition,[9]; at 100.0 µM,66%
same,growth inhibition,[10]; [17],37%
same,growth inhibition,[10]; [18],21%
same,growth inhibition,[10]; at 50.0 µM,82.8% (active)
same,growth inhibition,[11]; at 1.2 µM,-3%
same,growth inhibition,[11]; at 3.7 µM,-1%
same,growth inhibition,[11]; [17],-19%
same,growth inhibition,[11]; at 11.0 µM,-1%
same,growth inhibition,[11]; at 33.0 µM,6%
same,growth inhibition,[11]; [18],5%
same,growth inhibition,[11]; at 50.0 µM,18.4%
same,growth inhibition,[11]; at 100.0 µM,59%
same,growth inhibition,[12]; at 1.2 µM,0%
same,growth inhibition,[12]; at 3.7 µM,-2%
same,growth inhibition,[12]; at 11.0 µM,-4%
same,growth inhibition,[12]; at 33.0 µM,1%
same,growth inhibition,[12]; at 100.0 µM,61%
same,growth inhibition,[13]; at 1.2 µM,-1%
same,growth inhibition,[13]; at 3.7 µM,-1%
same,growth inhibition,[13]; at 11.0 µM,-2%
same,growth inhibition,[13]; at 33.0 µM,10%
same,growth inhibition,[13]; at 100.0 µM,70% (active)
same,growth inhibition,[14]; at 1.2 µM,-1%
same,growth inhibition,[14]; at 3.7 µM,0%
same,growth inhibition,[14]; at 11.0 µM,0%
same,growth inhibition,[14]; at 33.0 µM,11%
same,growth inhibition,[14]; at 100.0 µM,61%
same,growth inhibition,[15]; [17],-11%
same,growth inhibition,[15]; [18],50%
same,growth inhibition,[15]; at 50.0 µM,60.6%
same,growth inhibition,[16]; at 1.2 µM,-1%
same,growth inhibition,[16]; at 3.7 µM,-2%
same,growth inhibition,[16]; at 11.0 µM,-2%
same,growth inhibition,[16]; at 33.0 µM,8%
same,growth inhibition,[16]; at 100.0 µM,59%
